Screens (PubChem BioAssay)
Only some compounds are listed: those with a hit (about 32% of all), similar ones and a draw of the others.
PostGolgi yeast – growth inhibition of a yeast mutant, post-Golgi transport screen. post-Golgi transport phenotypic cell assay. inhibition, % at 10 µM. hit rate 0.9% among 98,000. AID 739;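 note: yeast cells grown in 1536-well plates; yeast grown about 18 h at 30C before absorbance read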
CYP2C19 act – cytochrome P450 2C19 (human) activation. P33261. recombinant CYP2C19, luciferin-H EGE luminescence; active compounds read high; 0 = fully inhibited enzyme, 1 = untreated enzyme. 96,000 tested, under 10 active. activation factor at 5 µM;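 active = activation factor of at least 2 at 5 µM in the primary screen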;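 note: 0 = wells with 2.5 mM tranylcypromine and 1 = vehicle-only wells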
CYP2C19 inh – blocks human cytochrome P450 2C19; P33261; CYP2C19 Supersomes, luciferin-H EGE luminescence, 30 min; inhibition, % at 5 µM; hit rate 21% among 96,000; AID 778;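 active = CYP2C19 inhibition above a set limit at 5 µM in the primary screen, cut at about 50% in these data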;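 note: plate controls were negative control wells for no effect and 2.5 mM tranylcypromine positive control for full effect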
CYP2C9 inh – inhibitors of human CYP2C9; AID 777; P11712; inhibition, % at 5 µM; CYP2C9 Supersomes, luciferin-H conversion, luminescence; hit rate 20% among 96,000;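 active = blocking of liver enzyme CYP2C9 beyond about 50% at 5 µM, limit read from the data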
Target sequence (P11712 whole entry, looked up): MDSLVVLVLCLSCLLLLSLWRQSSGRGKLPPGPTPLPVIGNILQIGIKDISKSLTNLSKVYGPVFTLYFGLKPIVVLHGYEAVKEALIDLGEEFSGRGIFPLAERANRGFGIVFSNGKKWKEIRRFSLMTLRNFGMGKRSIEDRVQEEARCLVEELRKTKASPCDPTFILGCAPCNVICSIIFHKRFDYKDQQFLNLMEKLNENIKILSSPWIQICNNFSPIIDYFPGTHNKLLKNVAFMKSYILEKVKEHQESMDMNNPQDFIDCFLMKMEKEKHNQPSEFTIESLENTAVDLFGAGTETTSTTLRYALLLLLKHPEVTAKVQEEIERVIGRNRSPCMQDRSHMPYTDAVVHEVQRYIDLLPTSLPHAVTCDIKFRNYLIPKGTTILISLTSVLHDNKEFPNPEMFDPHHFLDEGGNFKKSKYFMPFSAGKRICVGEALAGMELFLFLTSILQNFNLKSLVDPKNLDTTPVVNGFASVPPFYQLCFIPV
CYP2C9 activ – increases human cytochrome P450 2C9 activity. P11712. recombinant CYP2C9, luciferin-H conversion, luminescence; active compounds read high; factor 1 = untreated enzyme, 0 = blocked. activation factor at 5 µM. hit rate 1.4% among 96,000;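 active = activation factor of 2 or more for CYP2C9 at a 5 µM dose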;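 note: 0 = sulfaphenazole-blocked wells and 1 = vehicle-only wells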
PostGolgi ctrl – inhibits growth of the yeast control strain | AID 738 | hit rate 5% among 98,000 | efflux-deficient yeast background strain, growth absorbance A615, 16 h | inhibition, % at 10 µM
* marks the source's active call; other numbers are inactive results; . = no result given. Cut-off read from the data, not from the text of the source, unless noted: active = inhibition above about 30%; inactive = the rest.

SMILES	PostGolgi yeast	CYP2C19 act	CYP2C19 inh	CYP2C9 inh	CYP2C9 activ	PostGolgi ctrl
COC(=O)c1ccccc1NC(=O)CSc1nnc(-c2ccoc2C)n1C	1	0.3	74*	32	0.7	5
c1ccc(CNc2ncnc3c2cnn3-c2ccccc2)cc1	3	0.9	13	54*	0.5	0
N#Cc1c(SCC(=O)O)nc(N2CCCCC2)c2c1CCCC2	3	1.1	-6	47	0.5	9
Cc1ccc2nc(N3CCN(C)CC3)c(C#N)cc2c1	28	1	5	-2	1	-2
COc1ccc(OC)c(NS(=O)(=O)c2ccc3c(c2)n(C)c(=O)n3C)c1	-18	0.2	78*	45	0.5	10
CCn1c(SCC(=O)N2CCN(c3ccc(F)cc3)CC2)nnc1-c1ccncc1	-4	0.8	19	27	0.7	19
COc1ccccc1N1CCN(Cc2nc3ccccc3c(=O)n2CC(C)=O)CC1	0	0.9	13	44	0.6	5
CC1(C)CC(=O)C2=C(C1)Oc1ncn(CCCn3ccnc3)c(=N)c1C2c1ccccc1 (configuration not stated)	7	0.2	79*	90*	0.1	7
CCOC(=O)C(Cc1ccccc1)NC(C)=O (configuration not stated)	-3	0.9	7	-3	1	2
O=C(NCC1CCCO1)c1sc(=S)n2c1[nH]c(=O)c1ccc(C(=O)N3CCCCC3)cc12 (configuration not stated)	-1	0.9	9	86*	0.1	2
Cc1cc2nc(CCN(C(=S)NCC(C)C)C3CCCC3)[nH]c2cc1C	-6	0.6	39	43	0.6	11
COc1ccc(S(=O)(=O)N2CCC(C(=O)N3CCCCC3)CC2)cc1Cl	-9	0.1	92*	20	0.8	4
O=C1CSC(c2ccccc2)N1CC12CC3CC(CC(O)(C3)C1)C2 (configuration not stated)	-1	0.8	24	-12	1.1	6
CCOc1ccc2nc(NC(=O)C3CCN(S(=O)(=O)c4cnc[nH]4)CC3)sc2c1	-5	0.2	84*	84*	0.2	8
Cc1nc2ccccc2n1CCc1nc2c3ccccc3nc(SCC(=O)NCc3ccco3)n2n1	-1	0.7	31	72*	0.3	9
O=[N+]([O-])c1ccc(Sc2nnnn2-c2ccccc2)c(Cl)c1	10	0	98*	68*	0.3	22
COc1ccc(-c2n[nH]c(=S)n2Cc2ccco2)cc1	-8	1	-3	33	0.7	-1
CC1=CC(C)(C)N(C(=O)CSc2ncn[nH]2)c2ccc(C)cc21	16	0.1	89*	55*	0.4	9
Cc1sc2ncnc(NCC(c3ccco3)N(C)C)c2c1C (configuration not stated)	-7	.	.	.	.	3
CCCCC(=O)Nc1ccc(C(=O)NCc2ccncc2)cc1	-21	0.4	63*	70*	0.3	-1
COc1ccc(CCNS(=O)(=O)c2cccc(C)c2)cc1OC	-10	0	98*	89*	0.1	-4
CCOc1cc(N2CCOCC2)c(OCC)cc1NC(=O)COC(=O)CCc1c[nH]c2ccccc12	-3	1	4	6	0.9	2
Cc1ccc2nc(NC(=O)C3CCN(S(=O)(=O)c4cccs4)CC3)sc2c1	38*	0.9	10	10	0.9	44*
COC(=O)c1c(C(=O)OC)c(-c2ccc(C)cc2)n2c1CCC2	4	0.8	21	19	0.8	15
CCCNC(=S)Nc1ccc2nc(-c3ccccn3)c(-c3ccccn3)nc2c1	-1	0.8	22	32	0.7	9
SMILES	PostGolgi yeast	CYP2C19 act	CYP2C19 inh	CYP2C9 inh	CYP2C9 activ	PostGolgi ctrl
CC1CCN(c2nc(-c3ccccc3)c(C#N)c(=O)[nH]2)CC1	-5	1	1	6	0.9	0
CCOC(=O)c1sc(NC(=O)CSc2nc3c(cc2C#N)CCCCC3)c(C#N)c1C	-4	1.1	-12	22	0.8	4
CCOC(=O)c1ccccc1NC(=O)c1cccc(F)c1	2	0.8	19	-11	1.1	5
Cc1ccc2[nH]c3c(c2c1)CN(C(=O)CN1CCN(c2ccccc2F)CC1)CC3	3	0.8	23	53*	0.5	13
CC(C)(C)NS(=O)(=O)c1ccc(CCC(=O)Nc2ccc3c(c2)OCO3)cc1	4	0.4	58*	94*	0.1	-1
N#Cc1nc(-c2ccccc2F)oc1NCc1ccccc1	0	0.6	38	66*	0.3	21
Cc1ccc2cc(CCNC(=O)c3ccco3)c(=O)[nH]c2c1C	2	0.8	22	43	0.6	17
Cc1ccc(C(=O)c2ccc([N+](=O)[O-])cc2)c(C)c1	5	0.2	82*	60*	0.4	2
CCOC(=O)c1ccc(NC(=O)c2ccc(NC(=O)c3ccccc3)cc2)cc1	-3	0.9	12	42	0.6	-6
O=C(CCCSc1nnc(SCCCC(=O)c2ccc(F)cc2)s1)c1ccc(F)cc1	-5	0.4	56*	76*	0.2	7
Cc1ccc(S(=O)(=O)N2CCC(C(=O)NCCCOC(C)C)CC2)cc1	-3	1	0	-25	1.3	8
CCOC(=O)CNc1nc(-c2ccncc2)nc2ccccc12	1	0.5	48	58*	0.4	-1
Cc1ccc(CNC(=O)CCS(=O)(=O)c2cccc3nsnc23)cc1	-2	0.7	34	-22	1.2	13
COc1cccc(NC(=O)NCc2cccn2C)c1	14	0.7	26	5	1	27
On1onc2c3cc(-c4ccccc4)nc3ccc21	96*	0.8	25	65*	0.3	94*
Cc1[nH]nc2c1/C(=N/O)CC(c1ccccc1)C2 (configuration not stated)	-1	0.3	74*	45	0.6	-1
CC12CCC(C(=O)N3CCCc4ccccc43)(CC1=O)C2(C)C (configuration not stated)	8	0.6	44	5	1	-1
Cc1ccc(-c2nn(CC(=O)NCc3cc(-c4nn(C)c(=O)c5ccccc45)ccc3C)c(=O)c3ccccc23)cc1	28	0.5	49	43	0.6	-10
Fc1ccc2[nH]c3c(N4CCN(C5CCCCC5)CC4)ncnc3c2c1	11	0.3	67*	76*	0.2	-3
O=C(Nc1c(C(=O)N2CCOCC2)cnn1-c1ccccc1Cl)c1ccco1	3	1.2	-18	-29	1.3	20
CCN(CC)S(=O)(=O)c1ccc(NS(=O)(=O)c2ccc(F)cc2)cc1	0	1	5	86*	0.1	1
CN(Cc1ccccc1)c1nc2c(c(=O)[nH]c(=O)n2C)n1CCOc1ccccc1	-8	0.7	34	54*	0.5	29
Cc1cccc(NC(=O)Cn2cnc3sc(C)c(S(=O)(=O)N4CCC(C)CC4)c3c2=O)n1	5	.	.	.	.	4
COC(=O)c1[nH]c2ccc(C)cc2c1NS(=O)(=O)c1ccc(F)cc1	14	0.2	77*	36	0.6	-2
CCS(=O)(=O)C(=C1NCCO1)S(=O)(=O)CC	4	1.1	-9	-14	1.1	4
